Experiment [1] can be described thus: Viability qHTS for spleen associated tyrosine kinase inhibitor (SYKi) naive MV4-11 cells (AID 1963823). Also: nearly all actives have a fitted effect of over 40% in size. The procedure, abridged:
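SYK inhibitor-naive MV4-11 cells, 500 per well, exposed to compounds for 72 hr at 37 C, 5% CO2. Viability read as CellTiter-Glo luminescence after 10 min at room temperature.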
In general terms: In qHTS, concentration-response curves come from the screen itself.

Experiment [2] is described as follows: Viability qHTS for spleen associated tyrosine kinase inhibitor (SYKi) drug resistant MV4-11 cells (AID 1963824). Also: nearly all actives have a fitted effect of over 35% in size. In outline: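 SYK-inhibitor-resistant MV4-11 AML cells were seeded at 500 per well onto compound and cultured 72 hours (37 °C, 5% CO2). CellTiter-Glo was then added, and after 10 min at room temperature, luminescence gave viability.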

These results are taken from PubChem BioAssay (NCATS).

Several values for one entry are separate records, joined by “and”; a condition that tells them apart may be missing. Identical values can stand only once. Records with an inconclusive call do not appear. Values without a mark were called inactive. Activity calls are given as the source filed them. Calls follow the shape of the dose curve; as a rule, active = well fitted cell-killing curve with a large enough effect; inconclusive = small, poorly fitted or top-dose-only effect, or effect the other way; inactive = no such curve, though single readings can be large or run the other way.
Potency is read from the fitted curve at half-maximal effect.

Regarding `COc1cc(O)c2c(c1)CCC[C@@H](O)[C@H](O)C(=O)/C=C\C[C@H](C)OC2=O`, the Potency in experiment [1] is 1.8 µM (active); in experiment [2] it was 2.86 µM (active).

As to `CCCCCCCCC(=O)NCc1ccc(O)c(OC)c1`, the Potency entry in experiment [1] and in experiment [2] was “inactive” each time.

Turning to `COC1CC(O[C@H]2CC[C@]3(C)C4CC[C@]5(C)[C@@H](C6=CC(=O)OC6)[C@@H](OC(C)=O)C[C@]5(O)C4CC[C@@H]3C2)OC(C)C1O[C@@H]1O[C@H](CO)[C@@H](O)[C@H](O)[C@H]1O` (stereo not given in full), the Potency is 0.306 µM (active) in experiment [1] and 0.243 µM (active) in experiment [2].

`C=C(CO)C(=O)O[C@H]1CC(=C)[C@@H]2C[C@H](O)C(=C)[C@@H]2[C@H]2OC(=O)C(=C)[C@@H]21`: the Potency is 1.8 µM (active) in experiment [1] and 1.61 µM (active) in experiment [2].

Regarding `CC(=O)O[C@@H]1[C@@H](O)[C@H]2O[C@@H]3C=C(C)[C@@H](O)C[C@]3(CO)[C@]1(C)[C@]21CO1`, the Potency in experiment [1] and in experiment [2] was 0.321 µM (active) in each case.

`CC(=O)OC[C@]12[C@H](OC(C)=O)C(=O)[C@@H]3[C@@H](O)[C@@]14O[C@@]3(C)COC(=O)c1cccnc1[C@@H](C)[C@H](C)C(=O)O[C@@H]([C@H](OC(C)=O)[C@@H]2OC(C)=O)[C@]4(C)O`: the Potency in experiment [1] and in experiment [2] was 5.44 µM (active) throughout.

With `CCN1C[C@]2(COC(=O)c3ccccc3N3C(=O)C[C@H](C)C3=O)CC[C@H](OC)[C@@]34[C@@H]5C[C@H]6[C@H](OC)[C@@H]5[C@](O)(C[C@@H]6OC)[C@](O)([C@@H](OC)[C@H]23)[C@@H]14`, the Potency entry in experiment [1] and in experiment [2] was “inactive” throughout.

As to `O=C(OC[C@H]1O[C@@H](Oc2ccc(O)cc2CO)[C@H](O)[C@@H](O)[C@@H]1O)c1ccccc1`, the Potency result in experiment [1] and in experiment [2] was “inactive” each time.

As for `COCC(C(=O)OC1CC2CCC(C1)N2C)c1ccccc1` (stereo not given), the Potency entry in experiment [1] and in experiment [2] was “inactive” each time.

With `O=C(O)c1ccnc2cc(C(OCCN3CCCCC3)c3ccccc3Cl)[nH]c12` (stereo not given), the Potency result in experiment [1] and in experiment [2] was “inactive” each time.

Consider `Clc1ccc([C@]23CNC[C@H]2C3)cc1Cl`, for which the Potency entry in experiment [1] and in experiment [2] was “inactive” throughout.

In the case of `CC[C@@]1(O)C(=O)OCc2c1cc1n(c2=O)Cc2cc3c(OC)cccc3nc2-1`, the Potency in experiment [1] is 0.0143 µM (active); in experiment [2], 0.0114 µM (active).

Take `C=C(C)C(=O)O[C@H]1[C@@H]2[C@H](C)C(=O)O[C@@H]2C[C@@H](C)[C@@H]2C=CC(=O)[C@]21C`: the Potency is 1.43 µM (active) in experiment [1] and 1.14 µM (active) in experiment [2].

In the case of `Cc1c(N2C(=O)[C@@H]3[C@H](O)CCN3C2=O)ccc(C#N)c1Cl`, the Potency result in experiment [1] and in experiment [2] was “inactive” throughout.

As to `CN[C@H]1[C@H](O)[C@H](O[C@@H]2[C@@H](O)[C@H](O[C@H]3O[C@H]([C@H](C)O)[C@@H](O)[C@H](O)[C@H]3N)[C@@H](N)C[C@H]2N)OC[C@@]1(C)O`, the Potency result in experiment [1] and in experiment [2] was “inactive” each time.

With `C=C1C[C@@H]2[C@H](CC[C@]3(C)C(=O)CC[C@@H]23)[C@@]2(C)C=CC(=O)C=C12`, the Potency in experiment [1] is 9.44 µM (active) and 14.8 µM (active); in experiment [2], 5.96 µM (active) and 11.8 µM (active).

With `CC1=CC2/C=C(\C)CCC(O)C(O)/C=C/C(=O)OC23C(=O)NC(CC(C)C)C3C1C` (stereo not given), the Potency in experiment [1] and in experiment [2] was 7.96 µM (active) throughout.

Turning to `CCN1C[C@]2(COC)[C@H](O)C[C@H](OC)[C@]34[C@@H]5C[C@]6(O)[C@H](OC(=O)c7ccccc7)[C@@H]5[C@@](O)([C@H]([C@H](OC)[C@H]23)[C@@H]14)[C@@H](O)[C@@H]6OC`, the Potency entry in experiment [1] and in experiment [2] was “inactive” in each case.

As to `CN1[C@H]2C[C@H](OC(=O)[C@H](CO)c3ccccc3)C[C@@H]1[C@@H](O)C2`, the Potency result in experiment [1] and in experiment [2] was “inactive” throughout.

`C=C1[C@@H](C)[C@H]2[C@H](Cc3ccccc3)NC(=O)[C@]23OC(=O)/C=C/C(=O)CCC[C@@H](C)C/C=C/[C@H]3[C@@H]1O`: the Potency in experiment [1] and in experiment [2] was 0.92 µM (active) each time.

Turning to `C/C=C(\C)C(=O)O[C@H]1CC2C(=C1C)[C@H]1OC(=O)[C@](C)(O)[C@]1(O)[C@H](OC(=O)CCC)C[C@@]2(C)OC(C)=O` (stereo not given in full), the Potency in experiment [1] is 1.78 µM (active); in experiment [2] it was 0.563 µM (active).

On to `COc1cc(CC(C)N)c(OC)cc1Br` (stereo not given), for which the Potency is 12.7 µM (active) in experiment [1] and 11.3 µM (active) in experiment [2].

In the case of `Oc1ccc2c3c1O[C@H]1[C@H](N(CCCl)CCCl)CC[C@@]4(O)[C@@H](C2)N(CC2CC2)CC[C@]314`, in experiment [1], the viability (% of control) is 89.3% [at 9.25 µM]. For the same molecule, the viability, % of control in experiment [2] is 83.4% [at 9.25 µM].

For `COC[C@]12CN(C)C3C4[C@H](OC)[C@H]1C3(C(OC)C[C@H]2O)[C@H]1C[C@@]2(O)[C@H](OC(=O)c3ccccc3)[C@@H]1[C@]4(O)[C@@H](O)[C@@H]2OC` (stereo not given in full), the Potency result in experiment [1] and in experiment [2] was “inactive” in each case.

Consider `C=CC(C)(O)CC/C=C(\C)C(=O)O[C@H]1[C@H](O)[C@@H](CO)O[C@@H](OC(=O)[C@]23CCC(C)(C)CC2C2=CCC4[C@@]5(C)CC[C@H](O[C@@H]6O[C@H](CO[C@@H]7OC[C@H](O)[C@H](O)[C@H]7O[C@@H]7OC[C@@H](O)[C@H](O)[C@H]7O)[C@@H](O)[C@H](O)[C@H]6O)C(C)(C)C5CC[C@@]4(C)[C@]2(C)CC3)[C@@H]1OC1OC(C)C(O[C@@H]2OC[C@@H](O)[C@H](O[C@@H]3OC[C@@H](O)[C@H](O)[C@H]3O)[C@H]2O)C(O)C1O` (stereo not given in full), for which the viability (% of control) in experiment [1] is 65.2% [at 9.25 µM]. For the same molecule, in experiment [2], the viability, % of control was 77.8% [at 9.25 µM].

For the molecule `CC[C@@H]1C[C@H]2CC[C@H](O2)[C@H](C)C(=O)O[C@@H](C)C[C@@H]2CC[C@@H](O2)[C@@H](C)C(=O)O[C@H](C)C[C@H]2CC[C@H](O2)[C@H](C)C(=O)O[C@@H](C)C[C@@H]2CC[C@@H](O2)[C@@H](C)C(=O)O1`, the Potency in experiment [1] is 0.0343 µM (active); in experiment [2], 0.0385 µM (active).

On to `N#CC(O[C@@H]1O[C@H](CO)[C@@H](O)[C@H](O)[C@H]1O)c1ccccc1` (stereo not given in full), for which the Potency result in experiment [1] and in experiment [2] was “inactive” each time.

Turning to `Clc1ccc(N2C[C@H]3CC[C@@H](C2)N3)nn1`, the Potency entry in experiment [1] and in experiment [2] was “inactive” in each case.

`Cc1ccc2c(c1)[C@H]1CN(C)CC[C@H]1N2C(=O)CSc1nnnn1-c1ccc(Cl)cc1`: the Potency entry in experiment [1] and in experiment [2] was “inactive” each time.

As to `CC12Cc3cn[nH]c3C=C1CCC1C2CCC2(C)C1CCC2(C)O` (stereo not given), the Potency in experiment [1] is 25.9 µM (active); in experiment [2], 20.6 µM (active).

As to `COC(=O)[C@@]1(C)C(=O)C=C[C@]2(C)c3c(O)cc(C(C)C)cc3[C@H](O)[C@@H](OC(C)=O)C12` (stereo not given in full), the Potency in experiment [1] was 11.2 µM (active); in experiment [2] it was 8.93 µM (active).

Consider `COC(=O)C12C(=O)C(C)(O)C(=O)C1(C)C(C)=CC1C34CCC(OC3=O)C(C)(CO)C4CCC12C` (stereo not given), for which the Potency entry in experiment [1] and in experiment [2] was “inactive” each time.

`Cc1ccccc1C1=CCN(C)CC1`: the Potency result in experiment [1] and in experiment [2] was “inactive” throughout.

Regarding `COC1=CC(=O)O[C@@H](/C=C/c2ccccc2)C1`, the Potency entry in experiment [1] and in experiment [2] was “inactive” each time.

In the case of `COC[C@@H]1OC(=O)c2coc3c2[C@]1(C)C1=C(C3=O)[C@H]2CC[C@H](O)[C@@]2(C)C[C@@H]1OC(C)=O`, the values for the Potency in experiment [1] and in experiment [2] were 8.2 µM (active) and 6.51 µM (active), respectively.

As to `COC1CC(O[C@H]2CC[C@@]3(C)C(CCC4C3CC[C@]3(C)C(C5=CC(=O)OC5)CCC43O)C2)OC(C)C1OC1OC(COC2OC(CO)C(O)C(O)C2O)C(O)C(O)C1O` (stereo not given in full), the values for the Potency in experiment [1] and in experiment [2] were 1.23 µM (active) and 0.693 µM (active), respectively.

Turning to `C1=C2CCCN[C@H]2[C@@H]2C[C@H]1[C@H]1CCCCN1C2`, the Potency result in experiment [1] and in experiment [2] was “inactive” each time.

As to `CC(C)C(=O)O[C@H]1[C@@H]2[C@H](C)C(=O)O[C@@H]2C[C@@H](C)[C@@H]2C=CC(=O)[C@]21C`, the Potency in experiment [1] is 3.6 µM (active); in experiment [2] it was 2.27 µM (active).

Turning to `C=C1[C@@]23C(=O)O[C@H](C)[C@]24O[C@@]2(C(=C)[C@]5(C=CC(=O)OC5(C)C)CC[C@]32C)[C@H](O)[C@@]1(C)OC4=O`, the Potency result in experiment [1] and in experiment [2] was “inactive” throughout.

With `O=C1Nc2ccc3ncsc3c2/C1=C/c1cnc[nH]1`, the Potency was 0.082 µM (active) in experiment [1] and 0.164 µM (active) in experiment [2].

With `Cc1sc2c(c1C)C(c1ccc(Cl)cc1)=NC(CC(=O)Nc1ccc(O)cc1)c1nnc(C)n1-2` (stereo not given), the Potency in experiment [1] was 0.148 µM (active); in experiment [2] it was 0.105 µM (active).

For the molecule `CN(C)[C@@H]1C(=O)C(C(N)=O)=C(O)[C@@]2(O)C(=O)C3=C(O)c4c(O)ccc(Cl)c4[C@@](C)(O)C3C[C@@H]12` (stereo not given in full), the Potency result in experiment [1] and in experiment [2] was “inactive” each time.

Consider `COc1ccc(CCNCc2ccc(OC)c3ccccc23)cc1`, for which the Potency is 9.2 µM (active) in experiment [1] and 8.2 µM (active) in experiment [2].

As to `CC1Oc2cc3c(-c4c(O)cc(O)c5c(O)c6c(cc45)OC(C)C(C)C6=O)c(O)cc(O)c3c(O)c2C(=O)C1C` (stereo not given), the Potency in experiment [1] is 5.17 µM (active); in experiment [2], 4.61 µM (active).

On to `Nc1ncnc2c1ncn2[C@@H]1O[C@@H]2COP(O)(=S)O[C@H]2[C@H]1O` (stereo not given in full), for which, in experiment [1], the viability (% of control) was 76.1% [at 9.25 µM]. Also, the viability, % of control in experiment [2] is 81% [at 9.25 µM].
